About 83,000 compounds went through this panel and 20% of them were active in at least one assay; those are over-represented in the sample as a whole.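 In brief: 96-well plates, 48 h treatment, single concentration, percent growth endpoint.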 Unmarked numbers belong to inactive results. Calls of active or inactive are those of the source. How the source made its calls: active means growth percent below 10; inactive means the rest.

This test has as its system OVCAR-5 ovarian. Nature of the test: NCI-60 one-dose screen, 48 h (100 = growth as untreated, 0 = no growth, -100 = all killed). Conditions: 10 µM unless noted.
Consider `O=S(=O)(NCCNc1nccc(-n2cnc3ccccc32)n1)c1ccc(Br)cc1`, for which the growth was 94%. As for `NS(=O)(=O)c1ccc(Nc2nc(N/N=C/c3ccccn3)nc(Nc3ccccc3)n2)cc1`, the growth is 9.36% (active).

For `NC(N)=Nc1ccc(Oc2cccc(Nc3ccc(Br)c(C(F)(F)F)c3)c2)cc1`, the growth was 40.3%. For the compound `O=c1[nH]c2ccccc2cc1CSc1ccccc1Nc1nccc(-c2ccc(Cl)cc2)n1`, the growth was 110%.

As for `COc1ccccc1C(=O)Nc1cccc2c1C(=O)C(=O)C=C2`, the growth is 114%. To `CCO/C=N/C1=C(C#N)C(c2ccc(F)cc2)c2sc3c(C)cccc3c2O1` (stereo unspecified) belongs 25.6%; to `O=C(NNc1nc2cc(F)ccc2n2c(CN3CCCC3)ccc12)c1cnccn1`, 33.5%; to `COc1cc(-c2nn(C(C)(C)C)cc2-c2ccnc(NCCCNS(=O)(=O)c3ccccc3)n2)ccc1Cl`, 84.3%. Next, `O=C(NCc1ncc[nH]1)c1ccc(-c2nc3ccc4[nH]ncc4c3c3c2CCCC3)cc1`: 62.1%; `O=C(NNc1nc2cc(F)ccc2n2c(CO)ccc12)c1cnccn1`: 36.4%. On to `O=[N+]([O-])c1cc(/C=N/Nc2nc(N/N=C/c3ccc(Cl)c([N+](=O)[O-])c3)nc(N3CCCCC3)n2)ccc1Cl`, for which the growth was 108%. Regarding `COc1c(N2CC3CCCNC3C2)c(F)cc2c(=O)c(C(=O)N/N=C/c3ccccc3)cn(C3CC3)c12` (stereo unspecified), the growth was 107%. With `O=C(CNc1nc(-c2cccc([N+](=O)[O-])c2)cs1)Nc1cccc(Cl)c1`, the growth was 105%. On to `O=S(=O)(NCCNc1nccc(-n2cnc3ccccc32)n1)c1ccc(C(F)(F)F)cc1`, for which the growth is 86.2%.

For `CC(C)(C)c1ccc(C(=O)Nc2sc3c(c2C(N)=O)CC/C(=N\O)C3)cc1`, the growth was 26.6%. Next, `CC(=O)c1nnn(-c2c(C(=O)n3nc(C)cc3C)sc(=S)n2-c2ccccc2)c1C`: 120%; `CNC(=O)c1c(NC(=O)c2ccccc2C(F)(F)F)sc2c1CCC(=O)C2`: 23.2%; `O=C(NNc1nc2cc(F)c(F)cc2n2cccc12)c1cnccn1`: 41.2%. For `COc1cc(Nc2c(C#N)cnn3cc(-c4cnn(CC(C)(C)O)c4)cc23)ccc1Cl`, the growth is 43.8%.

Regarding `CCCCCCCn1cc2c(N[C@H](C)c3ccccc3)ncnc2n1`, the growth is 104%. To `O=C(Cn1cc(-c2ccccc2)nn1)Nc1nc(-c2ccc(Cl)cc2)cs1` belongs 104%; to `CCOC(=O)C(=O)CC(=O)N1C(=S)NC(=O)C1CC(C)C` (stereo unspecified), 98.5%. For the compound `O=C1Nc2ccccc2/C1=C/c1ccc(CO)n1-c1ccc(Cl)cc1`, the growth was 89.8%. For `CCO/C=N/C1=C(C#N)C(c2ccc(OC)cc2)c2sc3c(CC)cccc3c2O1` (stereo unspecified), the growth was 43.5%. Next, `O=C1[C@@H]2Cc3c([nH]c4ccccc34)[C@H](c3c(Cl)cccc3Cl)N2C(=O)CN1C1CCN(CC2CCCCC2)CC1`: 93.4%. To `Cc1nn(-c2ccccc2)c2ncnc(N/N=C/c3cccc(O)c3)c12` belongs 77.1%; to `CS(=O)(=O)Nc1cc(-c2ccc3ncc(C#N)c(NCc4cccc(F)c4)c3c2)cnc1Cl`, 16.4%; to `Cc1ccc(-n2cc(/C=C/C(=O)c3ccc(O)cc3)c(-c3ccc(S(C)(=O)=O)cc3)n2)cc1`, 95.7%. Regarding `CC1(C)NCCC[C@]2(C)[C@H]3C/C(=N\O)C4[C@@H]5C[C@@](C)(CO)CC[C@]5(C)CC[C@@]4(C)[C@]3(C)CC[C@@H]12` (stereo partly specified), the growth was 104%. To `C#CCNC1CCC(c2csc(C#C)n2)=C1C` (stereo unspecified) belongs 76%.

With `NS(=O)(=O)c1ccc(Nc2nc(Nc3ccccc3)nc3nnc(SCC(=O)NC4CCCCC4)n23)cc1`, the growth was 105%.

As to `O=C(CNc1nc(-c2cccc([N+](=O)[O-])c2)cs1)Nc1cccc([N+](=O)[O-])c1`, the growth was -12.9% (active). Consider `O=C(CSc1nc2ccccc2c(=O)n1-c1ccc(Cl)cc1)N/N=C/c1ccc(N2CCCCC2)cc1`, for which the growth is 76.9%.

As to `O=C(c1ccc(Cl)cc1)C1[C@H](c2ccc(Cl)cc2)[C@@H](c2ccccc2)NC12C(=O)Nc1ccccc12` (stereo partly specified), the growth was 71%. To `CC(=O)c1ccc(Nc2nc(SCC(C)C)nc(-c3ccc(F)cc3)c2C#N)cc1` belongs 113%; to `Fc1ccc(-c2cc3nc(C(Cl)Cl)nc(-c4ccc(F)cc4)n3n2)cc1`, -14.3% (active).

The values are drawn from PubChem BioAssay (NCI).
